Screening data (PubChem)
LDHA block: blocks human lactate dehydrogenase A | P00338 | purified LDHA, NADH/diaphorase-resazurin fluorescence; active compounds read low | activity change, % (values are at about 110 or 230 µM) | actives 0.15% (n = 480,000); in the data active = activity change below about -30%; inconclusive = mostly about -25% to -30%;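 note: plate controls were DMSO wells for no effect and wells without enzyme for full effect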
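Remaining NADH was detected by diaphorase (0.133 mg/mL) converting 37 µM resazurin to fluorescent resorufin, read at 0 and 20 minutes. The preceding 5-minute room-temperature reaction used 2 nM LDHA, 0.2 mM sodium pyruvate and 0.06 mM NADH at pH 7.4.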
Vif-APOBEC3F blk: inhibitors of Vif-A3F interaction | Potency, µM (top dose mostly 46.1 µM), without a hit: at the highest dose activity, negative = active | HeLa A3F-eYFP + Vif (tagged APOBEC3F with the HIV-1 protein that degrades it), YFP fluorescence increase | actives 0.2% (n = 390,000); note: potency is the fitted concentration of half-maximal effect; % of control where 0% means no effect; nearly all actives have a fitted effect of over 65% in size
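HeLa cells stably expressing A3F-eYFP plus Vif, plated and incubated overnight at 37 deg C, then exposed to compounds overnight at 37 deg C. Blocked degradation read as raised yellow fluorescence (Ex 488/Em 500-530).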
Vif-A3G inh: Vif-A3G binding inhibition. Q9HC16. HeLa A3G-eYFP + Vif (tagged APOBEC3G with the HIV-1 protein that degrades it), YFP fluorescence, overnight. Potency, µM (doses to about 46.1 µM), for the others: at the highest dose activity, negative = active, most hits filed as inhibitors. actives 0.076% (n = 410,000). AID 602310; note: potency is the fitted concentration of half-maximal effect; % is set by controls: 0 for no effect and ±100 for the full control effect; nearly all actives have a fitted effect of over 60% in size
Target sequence (Q9HC16 whole entry, looked up): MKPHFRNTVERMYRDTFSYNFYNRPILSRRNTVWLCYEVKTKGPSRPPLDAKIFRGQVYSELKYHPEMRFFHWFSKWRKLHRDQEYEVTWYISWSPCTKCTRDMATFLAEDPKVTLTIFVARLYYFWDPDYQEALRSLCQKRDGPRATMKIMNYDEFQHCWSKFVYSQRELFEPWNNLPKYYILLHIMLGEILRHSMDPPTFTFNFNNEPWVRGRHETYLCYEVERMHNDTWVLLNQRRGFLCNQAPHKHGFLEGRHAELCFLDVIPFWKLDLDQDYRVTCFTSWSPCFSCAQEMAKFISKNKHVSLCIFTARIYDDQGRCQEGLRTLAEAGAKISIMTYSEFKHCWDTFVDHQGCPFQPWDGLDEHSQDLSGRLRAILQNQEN
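HeLa cells stably expressing Vif and C-terminally eYFP-tagged A3G, seeded overnight at 37 deg C, then exposed to compound by pintool overnight at 37 deg C. Rise in yellow fluorescence (Ex 488/Em 500-530, Acumen) marks blocked Vif-driven A3G degradation.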
Pin1 inh: inhibitors of human Pin1. actives 0.009% (n = 390,000). Q13526. AID 504891. Pin1 FP peptide displacement, HiFluor488, 10 min. Potency, µM (titrated, usually from 115 µM), inactives show top-dose activity, negative = inhibition, usual class: inhibitors; active = well fitted inhibition curve with a large enough effect in the polarisation, with a control signal flat, not every such curve was filed as active; inconclusive = small, poorly fitted or top-dose-only effect, or effect the other way, or a change in a side signal; inactive = no such curve, though single readings can be large or run the other way; the % refers to the polarisation; note: potency is the fitted concentration of half-maximal effect; % is set by controls: 0 for no effect and ±100 for the full control effect
mIDH1 inhibitor: blocks human mutant IDH1 R132H enzyme; O75874; IDH1-R132H enzyme, NADPH consumption, diaphorase/resazurin fluorescence; Potency, µM (titrated, usually from 76.6 µM), without a hit: at the top dose activity change, negative = inhibition, actives largely listed as inhibitors; actives 0.093% (n = 390,000); AID 602179; note: potency is the fitted concentration of half-maximal effect; % is set by controls: 0 for no effect and ±100 for the full control effect; nearly all actives have a fitted effect of over 65% in size
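IDH1-R132H (0.5 ug/mL dispensed) in pH 7.5 Tris buffer was preincubated 30 min with compound, then given a substrate mix of 0.016 mM NADPH and 2 mM alpha-KG for 80 min at room temperature; remaining NADPH was read by diaphorase/resazurin fluorescence.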
PGK inhibitor: T. brucei PGK inhibition | actives 0.043% (n = 380,000) | AID 602233 | P07378 | PGK/GAPDH coupled, Kinase-Glo luminescence, 60 min | Potency, µM (doses to about 57.5 µM), for inactives: at the top dose activity change, negative = inhibition, most hits filed as inhibitors; note: potency is the fitted concentration of half-maximal effect; % is set by controls: 0 for no effect and ±100 for the full control effect; nearly all actives have a fitted effect of over 60% in size
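Luminescent ATP detection (Kinase-Glo Plus) follows a 60-minute room-temperature incubation, with wells lacking PGK as controls. Buffer: 100 mM TEA (pH 7.6), 5 mM MgCl2, 0.01% Tween-20. Coupling enzyme GAPDH (100 nM final) supplies unstable 1,3-BPG in-well.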
Numbers without * were called inactive. Sampled rows, rich in hits. Any-hit rate of the full collection: about 0.49%. Unless noted, calls come from the whole dose curve; as a rule, active = well fitted curve in the direction sought with a large enough effect; inconclusive = small, poorly fitted or top-dose-only effect, or another doubt; inactive = no such curve, though single readings can be large; an effect the other way counts as inactive or inconclusive.

For Cc1c(-c2ccccc2)oc2c(C(=O)N3CCCN(CC(=O)NC(C)(C)C)CC3)cccc2c1=O the results were LDHA block 8.
`COc1ccc2c(C)cc(SCC(=O)N(C)C3CCS(=O)(=O)C3)nc2c1` (configuration not stated) gave LDHA block -9, Vif-APOBEC3F blk 11µM*, Vif-A3G inh inconclusive, Pin1 inh inconclusive, mIDH1 inhibitor -3% and PGK inhibitor inactive.
CN(C)CCNC(C(=O)Nc1cccc(C(F)(F)F)c1)c1ccccc1 (configuration not stated) was read as LDHA block -37*, Vif-APOBEC3F blk -9%, Vif-A3G inh -8%, Pin1 inh -13%, mIDH1 inhibitor 10% and PGK inhibitor inactive.
For Cc1ccc2nc(SCC(=O)Nc3ccccc3N3CCOCC3)c(C#N)cc2c1 the results were LDHA block -4, Vif-APOBEC3F blk -3%, Vif-A3G inh inconclusive, Pin1 inh 24%, mIDH1 inhibitor -8% and PGK inhibitor 5%.
For COC(=O)[C@H]1[C@H]2C[C@@H]3c4[nH]c5cc(OC)ccc5c4CCN3C[C@H]2C[C@@H](OC(=O)c2cc(OC)c(OC)c(OC)c2)[C@@H]1OC the results were LDHA block -6, Vif-APOBEC3F blk inconclusive, Vif-A3G inh -13%, Pin1 inh inconclusive, mIDH1 inhibitor 2% and PGK inhibitor inactive.
Screening COC(=O)C(C)Oc1ccc2c(=O)c(-c3ccc(Cl)cc3)coc2c1 (configuration not stated) returned LDHA block -5.
COc1ccc(C(=O)C[n+]2cn(C(F)F)c3ccccc32)c(F)c1 was read as LDHA block -40*, Vif-APOBEC3F blk -4%, Vif-A3G inh -6%, Pin1 inh -7%, mIDH1 inhibitor 2% and PGK inhibitor -11%.
`OCCNc1ncnc2c1sc1nc(N3CCOCC3)c3c(c12)CCC3` gave LDHA block 5, Vif-APOBEC3F blk 7%, Vif-A3G inh -1%, Pin1 inh inconclusive, mIDH1 inhibitor 12% and PGK inhibitor -6%.
Screening COc1ccc(C(=O)O/N=C(\N)c2ccccn2)cc1 returned LDHA block -4, Vif-APOBEC3F blk 5%, Vif-A3G inh 5%, Pin1 inh -2%, mIDH1 inhibitor 5% and PGK inhibitor 11µM*.
O=C(N/N=C/c1c(O)n(-c2ccc(Cl)cn2)c(=O)c2ccccc12)c1ccncc1 was read as LDHA block 6, Vif-APOBEC3F blk 22µM*, Vif-A3G inh -19%, Pin1 inh inconclusive, mIDH1 inhibitor 3% and PGK inhibitor inactive.
CCCCn1nc(C(=O)Nc2cc(C(=O)O)ccc2C)c2ccccc2c1=O was read as LDHA block 0.
`O=C(O)c1cccc(N2C(=O)c3cccc4cccc(c34)C2=O)c1` gave LDHA block 0, Vif-APOBEC3F blk 2%, Vif-A3G inh -1%, Pin1 inh -2%, mIDH1 inhibitor -2% and PGK inhibitor -3%.
CC(C)(C)c1cc(-c2csc(Nc3ccccc3)[n+]2Cc2ccc(C(=O)O)cc2)cc(C(C)(C)C)c1O was read as LDHA block 0, Vif-APOBEC3F blk 10%, Vif-A3G inh -3%, mIDH1 inhibitor 37µM* and PGK inhibitor -17%.
`CCOc1ccc(NC(=O)/C(C#N)=C\c2ccc(N3CCCC3)c(C)c2)cc1` gave LDHA block -10, Vif-APOBEC3F blk 11µM*, Vif-A3G inh inconclusive, Pin1 inh inconclusive, mIDH1 inhibitor -3% and PGK inhibitor inactive.
For O=C(NCc1nc2ccccc2[nH]1)c1ccc(S(=O)(=O)N2CCCC2)cc1 the results were LDHA block 4, Vif-APOBEC3F blk -10%, Vif-A3G inh -5%, Pin1 inh 9%, mIDH1 inhibitor -2% and PGK inhibitor -6%.
Nc1nonc1-c1nc2ccccc2n1CC(=O)Nc1cccc(C(F)(F)F)c1 was read as LDHA block 4, Vif-APOBEC3F blk 25µM*, Vif-A3G inh inconclusive, Pin1 inh inconclusive, mIDH1 inhibitor 3% and PGK inhibitor -1%.
NC1=NC(=O)/C(=C/c2ccc(OCC(=O)O)cc2)S1 was read as LDHA block 2, Vif-APOBEC3F blk -5%, Vif-A3G inh -1%, Pin1 inh -3%, mIDH1 inhibitor -2% and PGK inhibitor 3%.
Screening C#CCNC(=O)C1=C[C@H](C(C)(C)C)C[C@H](OCc2ccc(CO)cc2)O1 returned LDHA block -3, Vif-APOBEC3F blk 3%, Vif-A3G inh 0%, Pin1 inh -3%, mIDH1 inhibitor -3% and PGK inhibitor -8%.
